Results as given in PubChem BioAssay AID1159580 (chemical genetic matrix, 2015).
The whole screen tested about 5,500 compounds, of which about 2,000 (36%) were called active. Roughly 18% stayed inconclusive and do not appear here. No stated cut-off is given here; in the data, active means normalized growth mostly below about 0.91 (no sharp cut-off); inconclusive means no clear call, values can overlap the other calls; inactive means mostly above about 0.92. The list shows a part of the results.

Test: chemical genetic growth profiling, strain panel (AID 1159580);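 further: tested at 20 µM; growth read once vehicle control cultures reached saturation at 30 °C; 1 = growth at the plate median or of vehicle wells; lower values mean less growth of the strain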
Conditions: S. cerevisiae deletion strains, growth OD

Measured: normalized growth

N[C@H](CCCCCP(=O)(O)O)C(=O)O
inactive: locus YAL013W, strain DEP1, active compounds read low 0.989 | locus YAL040C, strain CLN3, active compounds read low 1.06 | locus YCL061C, strain MRC1 (second series), active compounds read low 1.01 | locus YER002W, strain NOP16, active compounds read low 1 | locus YGR078C, strain PAC10, active compounds read low 1 | locus YJR075W, strain HOC1, active compounds read low 1.01 | locus YMR263W, strain SAP30, active compounds read low 1.01 | locus YNL128W, strain TEP1, active compounds read low 0.987 | locus YNL153C, strain GIM3, active compounds read low 1.02 | locus YNL175C, strain NOP13, active compounds read low 0.994 | locus YNL197C, strain WHI3, active compounds read low 0.968 | locus YNL224C, strain SQS1, active compounds read low 1 | locus YOR083W, strain WHI5 (second series), active compounds read low 0.964 | locus YPL055C, strain LGE1, active compounds read low 0.997 | locus YPL241C, strain CIN2, active compounds read low 1
